Results reported in PubChem BioAssay (EPA / NIEHS).
Records with an inconclusive call do not appear. Activity calls are given as the source filed them. The calls were made as follows, unless noted: active = hit-call score of the fitted dose curve at least 0.9, where 1 is the maximum; inactive = score below 0.9.

Legend:
[1] = CCTE_Shafer_MEA_dev_firing_rate_mean: CCTE's Neural Network Formation Assay for Mean Firing Rate, Shafer Lab (AID 2284031)
Outline: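 Rat primary cortical neurons were seeded on multielectrode arrays and treated from plating through day 12, with redosing at each feed. Spontaneous spiking was recorded four times; mean firing rate AUC was fitted downward against DMSO.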

[2] = CCTE_Shafer_MEA_dev_per_burst_spike_percent: CCTE's Neural Network Formation Assay for Percent of Spikes in a Burst, Shafer Lab (AID 2284032)
Outline: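 Rat primary cortical neurons on 16-electrode MEA wells, dosed from plating day 0 for 12 days with renewal on DIV 5 and 9; spikes-in-bursts percentage averaged over bursting electrodes, collapsed as AUC across days 5, 7, 9, 12; loss direction versus DMSO.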

[3] = CCTE_Shafer_MEA_dev_active_electrodes_number: CCTE's Neural Network Formation Assay for Number of Active Electrodes, Shafer Lab (AID 2284040; active = hit-call score of the fitted dose curve at least 0.9, where 1 is the maximum)
Outline: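 Primary rat cortical neurons on 16-electrode MEA wells, exposed from day 0 through day 12 with compound renewed at DIV 5 and 9 feeds. Active electrodes (mean firing ≥5 spikes/min) counted at DIV 5, 7, 9, 12; trapezoidal AUC across days, loss-of-signal versus DMSO.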

[4] = CCTE_Shafer_MEA_dev_burst_rate: CCTE's Neural Network Formation Assay for Burst Rate, Shafer Lab (AID 2284042)
Outline: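 Rat primary cortical cultures on PEI/laminin MEA; compound from plating, re-dosed at DIV 5, 9 media change. Single-electrode bursts/recording length, well mean of active electrodes; AUC over DIV 5–12 recordings; loss-of-signal vs DMSO.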

[5] = CCTE_Shafer_MEA_dev_bursting_electrodes_number: CCTE's Neural Network Formation Assay for Number of Bursting Electrodes, Shafer Lab (AID 2284043; active = hit-call score of the fitted dose curve at least 0.9, where 1 is the maximum)
Outline: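 Read-out is the per-well number of electrodes bursting at least once every 2 minutes, recorded on days 5, 7, 9 and 12 and collapsed by trapezoidal area under the curve. Cultures were primary rat cortical neurons on MEA plates, treated continuously from plating.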

[6] = CCTE_Shafer_MEA_dev_per_burst_interspike_interval: CCTE's Neural Network Formation Assay for Burst Interspike Interval, Shafer Lab (AID 2284044);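 also: mean spike spacing inside bursts as AUC over recordings on days 5 7 9 12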
Outline: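 Mean interspike interval within single-electrode bursts, averaged over bursting electrodes, from rat cortical cultures on MEA plates recorded on days 5, 7, 9 and 12. Continuous compound exposure from plating; trapezoidal AUC fitted downward relative to DMSO.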

[7] = CCTE_Shafer_MEA_dev_burst_duration_mean: CCTE's Neural Network Formation Assay for Mean Burst Duration, Shafer Lab (AID 2284045)
Outline: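 Read-out: average first-to-last-spike interval within single-electrode bursts, averaged over bursting electrodes per well, then summarised as area under the curve across days 5, 7, 9 and 12. Developing rat cortical networks were exposed from day 0.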

[8] = CCTE_Shafer_MEA_dev_interburst_interval_mean: CCTE's Neural Network Formation Assay for Mean Interburst Interval, Shafer Lab (AID 2284046);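 also: well-mean interburst interval of bursting electrodes as AUC over four recording days; curve fitted for decrease in interburst interval relative to DMSO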
Outline: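 Rat cortical neurons, 1.5 x 10^5 cells/well, 48-well MEA; compound from day 0 through DIV 12, media and treatment renewed DIV 5/9. Recordings DIV 5, 7, 9, 12; well-mean interburst interval → trapezoidal AUC, loss direction vs DMSO.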

[9] = CCTE_Shafer_MEA_dev_inter_network_spike_interval_mean: CCTE's Neural Network Formation Assay for Mean Inter-network Spike Interval, Shafer Lab (AID 2284047)
Outline: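 Primary rat cortical neurons on PEI-coated 48-well MEAs (16 electrodes/well) were exposed from plating day 0 to DIV 12, with dosing renewed at DIV 5 and 9. Recordings at DIV 5, 7, 9, 12 were collapsed by trapezoidal AUC, loss-of-signal fit vs DMSO.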

[10] = CCTE_Shafer_MEA_dev_network_spike_number: CCTE's Neural Network Formation Assay for Number of Network Spikes, Shafer Lab (AID 2284048);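 also: synchronized bursts across electrodes counted on days 5 7 9 12 and integrated as AUC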
Outline: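 Developing networks of primary rat cortical neurons are treated over 12 days starting at plating, with media and compound fully replaced on DIV 5 and 9. Network spike counts from four recording days are integrated as trapezoidal AUC.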

[11] = CCTE_Shafer_MEA_dev_network_spike_peak: CCTE's Neural Network Formation Assay for Mean Number of Electrodes in Network Spike, Shafer Lab (AID 2284049)
Outline: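 Rat cortical primary culture, 1.5 x 10^5 cells/well, 48-well MEA (16 electrodes/well). Dosing day 0 through DIV 12, full media/compound exchange DIV 5, 9. AxIS adaptive spike detection; AUC over days 5/7/9/12; loss-of-signal vs DMSO.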

[12] = CCTE_Shafer_MEA_dev_spike_duration_mean: CCTE's Neural Network Formation Assay for Mean Spike Duration, Shafer Lab (AID 2284051);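 also: mean network spike duration pooled as area under curve over DIV 5 to 12 recordings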
Outline: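 Rat cortical primary cultures, 48-well MEA (16 electrodes/well); compound from plating, renewed DIV 5, 9. Network spike duration (AxIS adaptive detector) recorded DIV 5/7/9/12, combined as trapezoidal AUC; loss direction vs DMSO.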

[13] = CCTE_Shafer_MEA_dev_network_spike_duration_std: CCTE's Neural Network Formation Assay for Standard Deviation of Network Spike Duration, Shafer Lab (AID 2284052);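 also: area under curve of spike duration SD across recording days 5 to 12; hits are decreases in network spike duration SD versus DMSO vehicle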
Outline: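 Rat cortical cultures, 1.5 x 10^5 cells/well, exposed continuously from plating to DIV 12 with media/compound renewal at DIV 5, 9. Spontaneous activity recorded DIV 5/7/9/12, AxIS adaptive spike detector; AUC across days; negative direction vs DMSO.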

[14] = CCTE_Shafer_MEA_dev_per_network_spike_spike_number_mean: CCTE's Neural Network Formation Assay for Mean Number of Spikes in a Network Spike, Shafer Lab (AID 2284053)
Outline: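 Rat cortical primary cultures on 48-well MEA; compound from day 0, re-dosed with full media change DIV 5, 9. Recorded DIV 5, 7, 9, 12; spikes in 0.05 s window at network-spike peak ÷ total network spikes; AUC; loss vs DMSO.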

[15] = CCTE_Shafer_MEA_dev_per_network_spike_spike_percent: CCTE's Neural Network Formation Assay for Percent of Spikes in a Network Spike, Shafer Lab (AID 2284054)
Outline: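 Rat primary cortical cultures, 1.5 x 10^5 cells/well on MEA. Continuous compound exposure d0–12, medium/compound renewed DIV 5, 9. Network-spike spike % (0.05 s peak window), AUC over 4 recordings, DMSO baseline.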

[16] = CCTE_Shafer_MEA_dev_LDH: CCTE's Lactate Dehydrogenase Assay for Cytotoxicity in the Neural Network Formation Assay, Shafer Lab (AID 2284068; active = hit-call score of the fitted dose curve at least 0.9, where 1 is the maximum;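 also: exposure for twelve days from plating with re-dosing on DIV 5 and 9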)
Outline: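 Rat cortical primary neurons, MEA culture; dosing day 0–12, full medium plus compound exchange DIV 5, 9. Read-out: LDH enzyme activity, spectrophotometric. DMSO = negative control/baseline; signal loss → cytotoxicity.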

[17] = CCTE_Shafer_MEA_dev_AB: CCTE's Alamar Blue Assay for Cytotoxicity in the Neural Network Formation Assay, Shafer Lab (AID 2284083; active = hit-call score of the fitted dose curve at least 0.9, where 1 is the maximum;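 also: resazurin reduction fluorescence as viability of cultured neurons; twelve days of exposure from plating with re-dosing on DIV 5 and 9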)
Outline: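 Rat cortical primary cultures, 1.5 x 10^5 cells/well on MEA; continuous compound exposure over 12 days of network development, re-dosed with full medium change DIV 5 and 9. Alamar Blue fluorescence; loss of signal = cytotoxicity vs DMSO baseline.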

[18] = CCTE_Shafer_MEA_dev_mutual_information_norm: CCTE's Neural Network Formation Assay for Mutual Information Normalization, Shafer Lab (AID 2284091)
Outline: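 Developing rat cortical networks on 16-electrode MEA wells are treated throughout formation (DIV 0–12). Shared electrode information is recorded four times, converted to area-under-curve, and fitted for decreases against DMSO vehicle.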

[19] = IUF_NPC1a_proliferation_area_72hr: Leibniz Research Institute for Environmental Medicine (IUF) 72-hour Neural Progenitor Cell Proliferation Area Assay (NPC1a) (AID 2284208)
Outline: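 Proliferation read as increase in sphere area by phase-contrast imaging over 72 h continuous compound exposure (no renewal) of hNPC spheres grown with EGF/FGF at 37C, 5% CO2. Growth-factor withdrawal served as positive control; DMSO as baseline.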

[20] = IUF_NPC1_viability_72hr: Viability Assessment at 72 hours in the Leibniz Research Institute for Environmental Medicine (IUF) Neural Progenitor Cell Proliferation Assay (NPC1) (AID 2284209)
Outline: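 hNPC spheres, 1/well, EGF+FGF medium, 37C/5% CO2; dosed day 0, 72 h, no re-dosing. Resazurin reduction (alamar blue) fluorescence; DMSO = negative control/baseline; growth-factor-free wells as positive control.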

[21] = CCTE_Mundy_HCI_Cortical_Synap_Neur_Matur_NeuriteSpotCountPerNeuriteLength: CCTE's Synaptogenesis and Neurite Maturation Assay in rat cortical cells for Neurite Spot Count per Neurite Length, Mundy Lab (AID 2284210)
Outline: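 Primary rat cortical neurons, compound exposure DIV 7–12, 288.33 h endpoint. Hoechst, anti-MAP2 and anti-synaptophysin labelling; neurite-associated puncta per neurite length scored by automated imaging relative to DMSO controls.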

[22] = CCTE_Mundy_HCI_Cortical_Synap_Neur_Matur_BPCount: CCTE's Synaptogenesis and Neurite Maturation Assay in rat cortical cells for Branch Point Count, Mundy Lab (AID 2284211)
Outline: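 Rat primary cortical cultures, AraC added DIV 5; chemicals dosed DIV 7 through DIV 12. Fixed cells stained for MAP2, synaptophysin and Hoechst; neurite branch points counted by automated high-content imaging, fitted relative to DMSO.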

[23] = CCTE_Mundy_HCI_Cortical_NOG_NeuriteCount: CCTE's Neurite Outgrowth Assay in rat cortical cells for Neurite Count, Mundy Lab (AID 2284212);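 also: cells fixed about two days after chemical exposure began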
Outline: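 Neurite number per cell from high-content imaging of betaIII-tubulin immunostaining, with Hoechst nuclear counterstain.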

Measured: outcome

COP(=O)(OC)SCN1C(=O)c2ccccc2C1=O
inactive: all assays above
